Screen size: about 48,000 compounds; about 13,000 (27%) showed an effect of 50% or more. This is one part of the list.

The experiment concerns Wolbachia pipientis. As to the kind of experiment: Anti-Wolbachia Cell-Based Screen. It is filed as functional. Further details: scale not given: in the data most compounds retested in dose-response had high values. As to conditions: 5 µM.
On to `CNC(=O)N1CCC2(CC1)CN(C)c1ccc(F)cc12`, for which the “Percent Effect” value is -1.265%.

On to `COC(=O)N1C[C@H]2CC[C@@H]1CN(Cc1cscn1)C2`, for which the “Percent Effect” value is on record as -5.87%.

For the compound `COc1ccnc(CN2CC(=O)N(c3ccc(C)cc3)CC2C)c1OC` (configuration not stated), the “Percent Effect” value was -8.096%.

As for `CC(C#N)CN(C)C(=O)CCNC(=O)OCC(F)(F)F` (configuration not stated), the “Percent Effect” value is 112.9%.

`Cc1cc(C)cc(CN2CCCC2c2noc(C)n2)c1` (configuration not stated): the “Percent Effect” value was -1.497%.

Turning to `COC(=O)N1CCC2(CC1)N=C(CCC(C)C)NC2=O`, the “Percent Effect” value is reported as -0.8032%.

On to `Cc1cn2c(n1)CCC(NC(=O)c1ccc(CS(C)(=O)=O)cc1)C2` (configuration not stated), for which the “Percent Effect” value was determined as 1.181%.

For `COCC1CN(C(=O)C2=CCCCC2)Cc2cnn(CC3CC3)c21` (configuration not stated), the “Percent Effect” value is recorded as 3.854%.

For `Cc1cnn(C2CCCN(C(=O)c3cccc4c3OCO4)C2)c1` (configuration not stated), the “Percent Effect” value came out at 104.2%.

Turning to `O=C(c1ccnnc1)N1CCc2onc(CN3CCCC3)c2C1`, the “Percent Effect” value is listed as -11.85%.

In the case of `CS(=O)(=O)N1CCOCC2(CN(Cc3ccc(F)cc3)CCO2)C1.O=C(O)C(F)(F)F` (configuration not stated), the “Percent Effect” value is recorded as -3.432%.

As to `CC(O)CN1CCc2[nH]nc(C(c3ccccc3)c3ccccc3)c2C1` (configuration not stated), the “Percent Effect” value was 0.8234%.

With `CC1=N[C@@]2(CC[C@@H]3CN(Cc4ccccc4)C[C@@H]32)C(=O)N1CC1CC1.O=C(O)C(F)(F)F`, the “Percent Effect” value was 87%.

Turning to `CN(C)C(=O)NC1COC2(CCN(Cc3ccco3)CC2)C1` (configuration not stated), the “Percent Effect” value came out at -11.16%.

Turning to `Cc1cnn(CC2CCCCN2C(=O)c2cc(C(N)=O)cs2)c1` (configuration not stated), the “Percent Effect” value is 3.915%.

Turning to `COCC(=O)N1CCC2(CCc3ccc(F)cc32)CC1.Cl`, the “Percent Effect” value is given as -16.21%.

As to `Cc1nc(CN2CCN(C(=O)CC(C)(C)c3ccccc3)CC2)no1`, the “Percent Effect” value is 6.376%.

With `CC(C)CN1CCC(c2nnc(CN3CCCC3)n2C2CC2)CC1`, the “Percent Effect” value is reported as 11.32%.

As to `COc1cccc(OC)c1CNC(Cc1ccsc1)c1ccc(C)cn1` (configuration not stated), the “Percent Effect” value stood at 169.8%.

For the compound `CNc1cc2c(nn1)CCN(C(=O)c1ccc3c(c1)OCO3)C2`, the “Percent Effect” value amounted to 105.8%.

Regarding `O=S(=O)(C1CC1)N1CCc2ncnc(N3CCOCC3)c2CC1`, the “Percent Effect” value is 100.4%.

Turning to `CN1CCC(N[C@@H]2CO[C@H](CNC(=O)C3CCCC3)[C@H]2O)CC1`, the “Percent Effect” value is recorded as -10.26%.

On to `Cc1ccnc(NC(=O)c2c(C)oc(C)c2C)c1`, for which the “Percent Effect” value was 13.28%.

On to `CN(CCCc1nccn1C)C(=O)C1CCN(C(=O)C2CC2)CC1`, for which the “Percent Effect” value is listed as 15.41%.

`CC(CNS(=O)(=O)CCCC#N)c1ccsc1` (configuration not stated): the “Percent Effect” value is on record as -6.761%.

Regarding `CCn1ccnc1CN1CCN(C(C)C(=O)N2CCC(C)CC2)CC1` (configuration not stated), the “Percent Effect” value is on record as 15.17%.

Turning to `CCN(CCn1cccn1)C(=O)CN1C(=O)OC[C@@H]1c1ccccc1`, the “Percent Effect” value turned out to be -1.306%.

With `CCc1ncc2c(n1)CN(Cc1nc(-c3ccccn3)no1)CC2`, the “Percent Effect” value is given as 1.522%.

In the case of `NC1(CNC(=O)c2cc3ccccc3[nH]2)CCCC1`, the “Percent Effect” value came to 106.9%.

Consider `CCN(Cc1noc(CC(C)C)n1)Cc1ccccc1Cl`, for which the “Percent Effect” value came out at 16.12%.

With `CCn1c(C)nnc1CN(C)C1CCN(Cc2sc(C)nc2C)C1` (configuration not stated), the “Percent Effect” value was found to be 1.106%.

As to `CCCc1n[nH]c(C2CN(C(=O)c3n[nH]c4ccccc34)CCO2)n1` (configuration not stated), the “Percent Effect” value amounted to 103.5%.

As to `Cc1noc(C)c1Cn1cc(I)cc(C)c1=O`, the “Percent Effect” value is 13.31%.

`O=c1c(CN2CCCCCC2)coc(O)c1CN1CCCCCC1`: the “Percent Effect” value was 87.67%.

`O=C(c1ccccn1)N1CCc2ncnc(-c3ccncc3)c2CC1`: the “Percent Effect” value was determined as 88.26%.

Consider `Cn1cc(C(=O)N2CCCC2c2ccc3c(c2)OCCO3)ccc1=O` (configuration not stated), for which the “Percent Effect” value was 14.96%.

With `Cc1nn(C)c(C)c1NC(=O)CN1CCc2c(nc(C(C)C)n2C)C1`, the “Percent Effect” value was -19.45%.

Take `CCC(C)N1CCc2c(C(=O)N(C)Cc3ccccn3)nn(C)c2C1` (configuration not stated): the “Percent Effect” value is -11.92%.

Consider `CC1N(c2cnn(C)c2)C(=O)COC12CCN(Cc1ccco1)CC2.O=C(O)C(F)(F)F` (configuration not stated), for which the “Percent Effect” value is reported as 117%.

For `Cc1nccc(N2C[C@@H](CN3CCCC3)[C@@H](CO)C2)n1`, the “Percent Effect” value amounted to 109.4%.

Turning to `CNC(=O)[C@@H]1COC[C@H]2CN(C(=O)c3ccc(C)c(F)c3)C[C@H]21`, the “Percent Effect” value was 1.789%.

With `COC(=O)C1CCN(c2cc(C)nc(-c3ccncc3)n2)CC1`, the “Percent Effect” value was 111%.

As for `O=C(Cn1cc(-c2ccccc2)cn1)NC(C1CC1)C1CC1`, the “Percent Effect” value is listed as 101.4%.

Consider `CC(C)NC(=O)C1CN(C(=O)c2cccs2)CC12CCOCC2` (configuration not stated), for which the “Percent Effect” value is listed as -10.16%.

Take `Cc1ccccc1SC1CCN(C(=O)[C@@H]2C[C@@H](N)CN2)CC1`: the “Percent Effect” value is recorded as -21.68%.

As for `COCCC1(CO)CCCN(Cc2ccc(F)c(C)c2)C1` (configuration not stated), the “Percent Effect” value was -0.7036%.

For `O=C([C@@H]1CC[C@@H]2[C@@H](CCN2c2ncccn2)O1)N1CCCO1`, the “Percent Effect” value is 3.223%.

As for `COCCN1CCC2(COCc3c(C)nc(N4CCOCC4)nc32)C1.O=C(O)C(F)(F)F` (configuration not stated), the “Percent Effect” value is given as 8.185%.

Consider `CN(C)CCN1CCC2(CCCN(Cc3cccn3C)C2)C1=O.O=C(O)C(F)(F)F.O=C(O)C(F)(F)F` (configuration not stated), for which the “Percent Effect” value came to -29.62%.

Turning to `CSCc1ccc(N(C)CC2CCCN(C(C)C)C2)nc1` (configuration not stated), the “Percent Effect” value was -13.33%.

With `O=C(CN1CCCC(c2noc(C3CC3)n2)C1)N1CCCC1` (configuration not stated), the “Percent Effect” value is -17.34%.

Turning to `CCOC[C@@]12CCC[C@@H]1CN(C(=O)COc1ccccc1OC)C2`, the “Percent Effect” value is 101.3%.
